We go through five molecules from PubChem BioAssay (NCI).

What all share (test): NCI-60 one-dose screen, 48 h (100 = growth as untreated, 0 = no growth, -100 = all killed)
Holding throughout (settings): 10 µM unless noted

Test [1] relates to NCI-H23 lung.
For test [2], the system named is NCI-H322M lung.
The test system of test [3] is HOP-62 NSCLC.
Test [4] deals with NCI-H460 lung.
The subject of test [5] is HOP-92 NSCLC.
In test [6] the test system is NCI-H522 lung.
Test [7] relates to A549/ATCC NSCLC.
The subject of test [8] is 786-0 renal.
The test system of test [9] is COLO 205 colon.
In test [10] the test system is DU-145 prostate.
Test [11] relates to K-562 leukemia.
Test [12] concerns MALME-3M melanoma.
Test [13] deals with MDA-MB-231 breast.
Test [14] has as its system RXF 393 renal.
The subject of test [15] is SF-268 CNS.
Test [16] has as its system SF-295 CNS.
Test [17] concerns SF-539 CNS.
For test [18], the system named is UACC-257 melanoma.
Test [19] concerns M14 melanoma.
The subject of test [20] is NCI-H226 lung.

Values joined by “and” are separate entries in the source; they are usually repeats but may differ in a detail not shown here. Equal entries are not always repeated. The panel holds about 83,000 compounds, 20% with a hit somewhere; the sample as a whole holds those more often.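 96-well plates, one dose, 48 hours. Percent growth reported; active if below 10.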 Active and inactive are the calls of the source.

As to `O=C(N/N=C/c1ccccc1)N/N=C/c1ccccc1`, the growth is 118% (inactive) and 101% (inactive) in [1]; 103% (inactive) and 116% (inactive) in test [2]; 104% (inactive) and 117% (inactive) in [3]; 118% (inactive) and 95.1% (inactive) in test [4]; 100% (inactive) and 90.3% (inactive) in test [5]; 99.5% (inactive) and 106% (inactive) in [6]. For the same molecule, the growth in test [7] is 102% (inactive) and 104% (inactive); in test [8], 118% (inactive) and 116% (inactive); in test [9] it was 109% (inactive) and 129% (inactive); in test [10] it was 131% (inactive) and 109% (inactive); in test [11], 95% (inactive); in test [12], 94.4% (inactive) and 107% (inactive). The growth in test [13] is 106% (inactive); in test [14] it was 107% (inactive) and 98.5% (inactive); in test [15], 112% (inactive) and 100% (inactive); in [16], 92.4% (inactive) and 105% (inactive); in [17] it was 100% (inactive) and 98.3% (inactive); in test [18], 90.3% (inactive) and 106% (inactive). Also, the growth in test [19] was 123% (inactive) and 115% (inactive).
In the case of `Cc1c(Cl)cccc1NCN1C(=O)c2ccccc2C1=O`, the growth in test [1] is 102% (inactive); in test [20] it was 98.7% (inactive); in test [2], 99.8% (inactive); in [3] it was 101% (inactive); in test [4], 108% (inactive); in test [6] it was 81.1% (inactive). In addition, the growth in test [7] was 99.1% (inactive); in [8] it was 103% (inactive); in [9], 105% (inactive); in [10], 115% (inactive); in test [11], 109% (inactive); in test [12] it was 104% (inactive). Besides, the growth is 121% (inactive) in [13]; 107% (inactive) in test [14]; 107% (inactive) in test [15]; 102% (inactive) in test [16]; 102% (inactive) in test [17]; 100% (inactive) in test [18]. Further, the growth in [19] is 110% (inactive).
Regarding `CNC(=O)c1cc(Oc2ccc(NC(=O)Nc3ccc(Cl)c(C(F)(F)F)c3)cc2)ccn1`, the growth is -10.2% (active) and -19.9% (active) in test [1]; -17.8% (active) and -23.1% (active) in test [20]; -2.52% (active) and 18.3% (inactive) in test [2]; 5.13% (active) and 22.5% (inactive) in test [3]; 6.19% (active) and 2.65% (active) in test [4]; -18.5% (active) and -38.9% (active) in test [6]. The growth is 3.89% (active) and -36.4% (active) in test [7]; 16.2% (inactive) and 15.5% (inactive) in test [8]; -46% (active) and -24.7% (active) in test [9]; 20.7% (inactive) and 13.7% (inactive) in [10]; 1.27% (active) and 29.2% (inactive) in test [11]; -40.2% (active) and 53% (inactive) in test [12]. For the same molecule, the growth in [13] is -34% (active) and -34.5% (active); in [14], -35.8% (active) and -56.3% (active); in test [15] it was 25.7% (inactive) and 7.26% (active); in test [16], 10.7% (inactive) and 6.13% (active); in [17], -33.4% (active) and 10.8% (inactive); in test [18], -26.1% (active). The growth in test [19] was -4.68% (active) and 5.32% (active).
Turning to `O=C(O)CSCc1nc2ccccc2[nH]1`, the growth was 95.7% (inactive) in test [1]; 106% (inactive) in test [20]; 117% (inactive) in test [2]; 120% (inactive) in test [3]; 105% (inactive) in test [4]; 104% (inactive) in test [6]. Also, the growth in test [7] was 110% (inactive); in test [8] it was 103% (inactive); in test [10], 111% (inactive); in test [12], 127% (inactive); in [13] it was 98.4% (inactive); in [14], 112% (inactive). Also, the growth was 99.2% (inactive) in test [15]; 112% (inactive) in test [16]; 103% (inactive) in test [17]; 111% (inactive) in test [18]; 97.4% (inactive) in test [19].
For `CC(CN=Cc1ccccc1O)N=Cc1ccccc1O` (stereo not drawn), the growth is 101% (inactive) and 102% (inactive) in [1]; 92.6% (inactive) and 91.4% (inactive) in test [20]; 79.2% (inactive) and 113% (inactive) in [2]; 98.9% (inactive) and 104% (inactive) in test [3]; 107% (inactive) and 100% (inactive) in test [4]; 75.7% (inactive) and 106% (inactive) in test [6]. For the same molecule, the growth in test [7] was 107% (inactive) and 117% (inactive); in [8] it was 104% (inactive) and 109% (inactive); in [9] it was 98.5% (inactive); in test [10], 121% (inactive) and 105% (inactive); in [11], 78.7% (inactive) and 88.2% (inactive); in test [12] it was 124% (inactive) and 110% (inactive). Further, the growth in test [13] is 111% (inactive) and 104% (inactive); in [14] it was 102% (inactive) and 91% (inactive); in test [15], 108% (inactive) and 91% (inactive); in [16] it was 112% (inactive); in test [17], 94.9% (inactive) and 87.9% (inactive); in test [18], 87.7% (inactive) and 121% (inactive). For the same molecule, the growth in test [19] is 106% (inactive) and 102% (inactive).
